Assay results as given in PubChem BioAssay (Tox21).
Results filed as inconclusive are left out. A number with no mark means an inactive call. Calls of active or inactive are those of the source. The call rests on the fitted dose curve; in most records, active means well fitted cell-killing curve with a large enough effect in the repeat runs; inconclusive means weak or mixed curves, or effect the other way; inactive means flat fitted curve, though single readings scatter.

experiment: qHTS RealTime-Glo MT Cell Viability Assay in HepG2 cells - 40 hour (AID 1224870); settings: RealTime-Glo luminescence; series mostly up to 76.8 µM; activity change, negative = cytotoxic: at the top concentration; further: nearly all actives have a fitted effect of over 50% in size
Text: National Center for Advancing Translational Sciences [NCATS]
NIH Chemical Genomics Center [NCGC]
U.S. Environmental Protection Agency [EPA]
National Institutes of Environmental Health Sciences [NIEHS]
National Toxicology Program [NTP]
U.S. Food and Drug Administration [FDA]
Measure of cell viability is critical in the cell-base assay. Analysis of cell viability is necessary for the characterization of cell responses to cytotoxic drugs and environmental stress. A RealTime-Glo MT Cell Viability Assay to monitor cell viability in real time of continues cell culture during 40 hours of compound treatment was used to screen Tox21 10K library compounds in HepG2 cells. The RealTime-Glo MT Cell Viability Assay is a nonlytic, homogeneous, bioluminescent method to measure cell viability in real time using a simple, plate-based method. The assay involves adding NanoLuc luciferase and a cell-permeant prosubstrate to cells in culture. Viable cells reduce the proprietary prosubstrate to generate a substrate for NanoLuc luciferase. This substrate diffuses from cells into the surrounding culture medium, where it is rapidly used by the NanoLuc Enzyme to produce a luminescent signal. The signal correlates with the number of viable cells, making the assay well suited for cytotoxicity studies.
Tox21 Assay Protocol Summary:
The mixture of HepG2 cell suspension and reagents were dispensed at 600cells/6 ul/well in 1536-well tissue culture treated black solid bottom plates using a Multidrop dispenser. After the assay plates were incubated at a 37 C/5% CO2 incubator for 5 hours, 23 nL of compounds dissolved in DMSO, positive and negative controls was transferred to the assay plate by a pintool work station. The plates were incubated at 37 C for 40 hours. The luminescence intensity were measured at 0h, 8h, 16h, 24h, 32h and 40h time points using ViewLux plate reader during compound treatment.
On the % scale 0 is the no-effect control and ±100 the full control effect; potency means the concentration at half of the fitted maximal effect.

Row | Structure (SMILES) | activity change, negative = cytotoxic | Potency
1 | ClC(Cl)(Br)Br | 2% | –
2 | CC/C=C\CCOC(C)=O | 1.43% | –
3 | C1CN(CCOCCN2CCOCC2)CCO1 | 0.423% | –
4 | CN(C)CCCN1c2ccccc2CCc2ccc(Cl)cc21 | – | 43.6 µM (active)
5 | CN1N=C(C(N)=O)CCC1=O | 1.01% [at 35.3 µM] | –
6 | OC(CCN1CCCCC1)(c1ccccc1)C1CC2C=CC1C2 (stereo not given) | 1.57% [at 35.3 µM] | –
7 | NCCCNCCSP(=O)(O)O | 0.256% [at 6.97 µM] | –
8 | CCCCCOC(=O)CCCCC | 3.94% | –
9 | COC(=O)c1cc(C(=O)OC)cc(S(=O)(=O)O)c1 | 0.516% | –
10 | CC(C)(C)c1nnc(NS(=O)(=O)c2ccccc2)s1 | 0.198% [at 35.3 µM] | –
11 | O=c1n(CCO)c(=O)n(CCO)c(=O)n1CCO | – | inactive
12 | O=C(O)c1ccccc1OP(=O)(O)O | -0.798% [at 35.3 µM] | –
13 | NS(=O)(=O)c1cc(C(=O)O)cc(N2CCCC2)c1Oc1ccccc1 | 4.9% [at 35.3 µM] | –
14 | CC(=O)OCC(=O)[C@@]1(O)CC[C@H]2[C@@H]3CCC4=CC(=O)CC[C@]4(C)[C@H]3C(=O)C[C@@]21C | -7.53% [at 35.3 µM] | –
15 | CC(C)NC(=O)NC(C)C | -0.145% | –
16 | CCC(=O)OC(C)c1ccccc1 (stereo not given) | 2.05% | –
17 | COCCc1ccc(OCC(O)CNC(C)C)cc1 (stereo not given) | – | inactive
18 | CC(C)CNCC(C)C | 0.541% | –
19 | CCCCCCOC(=O)CCCCC(=O)OCCCCCC | -6.02% | –
20 | CN(C)CCCSc1ccccc1NC(=O)/C=C/c1ccccc1 | -2.41% [at 35.3 µM] | –

Row | Structure (SMILES) | activity change, negative = cytotoxic | Potency
21 | CC(=O)Nc1ccc(S(N)(=O)=O)cc1 | -0.379% | –
22 | Cc1cc2c(cc1S(N)(=O)=O)S(=O)(=O)CCC2 | 2.63% [at 35.3 µM] | –
23 | FC(F)OC(Cl)C(F)(F)F (stereo not given) | -1.22% | –
24 | N=c1nc(N2CCCCC2)cc(N)n1O | 3% [at 35.3 µM] | –
25 | CN1C(=O)N(C)C(O)C1O (stereo not given) | -0.2% | –
26 | CCCN(CCC)CCc1cccc2c1CC(=O)N2 | -0.836% [at 35.3 µM] | –
27 | COc1ccccc1OCC(O)CN1CCN(CC(=O)Nc2c(C)cccc2C)CC1 (stereo not given) | -0.585% [at 35.3 µM] | –
28 | C=COCC1CCC(CO)CC1 (stereo not given) | -1.82% | –
29 | CC(C[N+](C)(C)C)OC(N)=O (stereo not given) | 0.924% [at 35.3 µM] | –
30 | O=C1CC2CC1C1CCCC21 (stereo not given) | 1.02% | –
31 | CC(C)NCCCC1(C(N)=O)c2ccccc2-c2ccccc21 | 0.615% [at 35.3 µM] | –
32 | Nc1cc(=O)[nH]c(N)n1 | 3.91% [at 35.3 µM] | –
33 | N#Cc1ccc(C2CCCc3cncn32)cc1 (stereo not given) | 1.82% [at 35.3 µM] | –
34 | Cc1ccc(=O)n(-c2ccccc2)c1 | 2% [at 35.3 µM] | –
35 | CO[Si](CCCOCC1CO1)(OC)OC (stereo not given) | – | inactive
36 | C=C(C)C(=O)OCCCCCCCC(C)C | 0.687% | –
37 | COC(=O)CC(C)=O | -5.85% | –
38 | CCCCCCCCS(=O)(=O)Cl | 0.941% | –
39 | CC(C)(CC(=O)O)C(=O)O | -0.623% | –
40 | Cc1cnc(NS(=O)(=O)c2ccc(N)cc2)nc1 | 0.466% [at 35.3 µM] | –
